Where “and” joins values, the source holds several entries; their conditions need not be identical. Equal values may be shown once. Hit rate of the full screen: of about 16,000 compounds, about 2,600 (16%) were called active. Inconclusive results (about 20%) are left out. Calls come from the whole dose curve; as a rule, active = well fitted curve in the direction sought with a large enough effect; inconclusive = small, poorly fitted or top-dose-only effect, or effect the other way; inactive = no such curve, though single readings can be large or run the other way. A selection follows. Some compounds were tested as several samples or in several runs, with calls that do not always agree.
Target: Cytochrome P450 2D6 (Homo sapiens) (UniProt P10635)
Experiment: Cytochrome panel assay with activity outcomes
Conditions: recombinant CYP, pro-luciferin dealkylation, luminescence, p450-cyp2d6; series mostly up to 57.1 µM
% is set by controls: 0 for no effect and ±100 for the full control effect.

Sequence of Cytochrome P450 2D6 (Homo sapiens) (P10635 whole entry, looked up): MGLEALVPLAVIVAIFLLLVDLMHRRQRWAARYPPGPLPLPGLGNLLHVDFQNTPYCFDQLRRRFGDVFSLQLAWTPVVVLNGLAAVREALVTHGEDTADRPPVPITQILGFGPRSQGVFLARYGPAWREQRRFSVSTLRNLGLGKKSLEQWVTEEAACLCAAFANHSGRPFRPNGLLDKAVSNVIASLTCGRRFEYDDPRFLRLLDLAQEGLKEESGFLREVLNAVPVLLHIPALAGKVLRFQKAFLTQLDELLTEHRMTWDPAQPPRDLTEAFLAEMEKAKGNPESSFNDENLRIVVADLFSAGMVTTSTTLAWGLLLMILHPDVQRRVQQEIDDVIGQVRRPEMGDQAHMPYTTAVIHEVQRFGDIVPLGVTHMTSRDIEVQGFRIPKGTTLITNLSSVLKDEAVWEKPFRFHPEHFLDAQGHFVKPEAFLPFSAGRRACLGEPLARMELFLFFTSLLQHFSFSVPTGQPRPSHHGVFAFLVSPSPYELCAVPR

SMILES | AC50 | activity, negative = inhibition
Oc1cccc2ccc(SSc3ccc4cccc(O)c4n3)nc12 | – | -0.179% [at 11.4 µM] (inactive)
CO[C@H]1COC(=O)[C@@H](C)COC(=O)[C@@H](COCc2ccccc2)NC(=O)C/C=C\[C@H]1C | – | 6.49% [at 11.4 µM] (inactive)
O=C(Cn1ccnc1[N+](=O)[O-])NCCO | inactive | –
O=C(CSc1nncn1-c1ccccc1)Nc1ccc(N2CCOCC2)cc1 | inactive | –
COc1ccccc1N1CCN(CCCCNC(=O)c2ccc3ccccc3c2)CC1 | 3.16 µM (active) and 3.98 µM (active) | –
Cc1nc(S(=O)(=O)NC2CCCCC2)c(C#N)c(C)c1Cl | inactive | –
CCC(C)[C@H](NC(=O)Nc1ccc(Oc2ccccc2)cc1)C(=O)O (some centres not stated) | inactive | –
CC(=O)c1ccc(OC(=O)C2c3ccccc3Oc3ccccc32)cc1 | inactive | –
COc1ccc(/C=N/NC(=O)C2CCN(c3ncc(C(F)(F)F)cc3Cl)CC2)cc1 | inactive | –
COc1ccc(S(=O)(=O)N2CCC(N3CCCCC3)CC2)cc1 | 0.316 µM (active) | –
Cc1cc(C)cc(C(=N)c2ccccc2Cc2cccc3ccccc23)c1 | – | 5.99% [at 11.4 µM] (inactive)
Cc1cc(C=O)c(C)n1-c1ccc(N2CCCCC2)c([N+](=O)[O-])c1 | inactive | –
Cc1ccc(S(=O)(=O)N/N=C/c2ccc(OC3CSC3)cc2)cc1 | inactive | –
CC(CP(=O)(O)O)NC(=O)Cc1ccccc1 (configuration not stated) | inactive | –
COc1ccc(-n2c(C)n[nH]c2=O)cc1 | inactive | –
CCC(C)(C)n1nnnc1C(C(C)C)N(CCCO)Cc1cc2cc(C)ccc2[nH]c1=O (configuration not stated) | inactive | –
c1csc(CNc2ncncc2-c2ccc3c(c2)OCO3)c1 | 10 µM (active) | –
O=C(NCc1ccccn1)C1CC(c2ccc(Cl)c(Cl)c2)=NO1 (configuration not stated) | inactive | –
COc1ccc(Oc2ncc3nc(CCc4ccccc4)c(=O)n(CCC#N)c3n2)cc1 | inactive | –
CCN(CC)CCC[C@H](C)Nc1c2ccc(Cl)cc2nc2ccc(OC)cc12 | 200 nM (active) and 126 nM (active) | –
Cc1ccc(C(=O)N2CCN(C3c4cccc5cccc(c45)C3NS(=O)(=O)c3ccccc3)CC2)cc1 (configuration not stated) | 2.82 µM (active) | –
CC(C)CCN1CC(C(=O)N2CCN(c3ccc(F)cc3)CC2)CC1=O (configuration not stated) | inactive | –
CCCCOC(=O)C1=C(C)Nc2ncnn2C1c1cc(OC)ccc1OC (configuration not stated) | inactive | –

SMILES | AC50 | activity, negative = inhibition
CN(CCc1ccccn1)Cc1ccc(Cl)cc1Cl | 0.355 µM (active) | –
CC(=O)Nc1nc2ccccc2n1Cc1ccccc1 | inactive | –
O=C(O)C1C2C=CC3(CN(Cc4ccccn4)C(=O)C13)O2 (configuration not stated) | inactive | –
Cc1ccc(C(=O)ON=C2CCN(S(=O)(=O)c3ccccc3)CC2)cc1 | inactive | –
Cc1ccc(S(=O)(=O)N[C@H](CN)C(=O)O)cc1 | – | 3.02% [at 11.4 µM] (inactive)
COc1ccc(C2CC(=O)c3cnc(Nc4cc(C)cc(C)c4)nc3C2)cc1 (configuration not stated) | inactive | –
CC(=O)N[C@@H](C(=O)O)C(C)(C)SN=O | inactive | –
CCc1sc(N(C(=O)Cc2ccccc2)c2cccc(F)c2)nc1-c1ccc(C)cc1 | inactive | –
CCCc1ccc(-c2cc(C(=O)NN3CCOCC3)c3ccccc3n2)cc1 | inactive | –
Cn1c(CNS(=O)(=O)c2ccc(Cl)cc2)n[nH]c1=S | inactive | –
O=C1NC(=O)[C@@](Cc2ccccc2)(c2cccnc2)N1 | – | 1.34% [at 11.4 µM] (inactive)
Nc1cc(=O)[nH]c(N)n1 | inactive | –
O=C(O)c1cccnc1SCC(=O)N1CCCCCC1 | inactive | –
COc1ccc(-c2nc3cnc(N4CCN(C)CC4)nc3n(CCC#N)c2=O)cc1 | inactive | –
NS(=O)(=O)c1ccc(N=Nc2ncccc2O)cc1 | – | -13% [at 11.4 µM] (inactive)
CCSc1nnc(-c2ccc(Cl)cc2)c2ccccc12 | inactive | –
CN=C(NC#N)Nc1ccc(C2=NNC(=O)C[C@@H]2C)cc1 | inactive | –
COc1cc(CNCc2cccs2)cc(Br)c1OC | 0.0562 µM (active) | –
CC(NC(=O)CSc1nc(=O)cc(N)n1CCc1ccccc1)c1ccccc1 (configuration not stated) | inactive | –
COc1ccc(CNc2ncncc2-c2cccc(C#N)c2)c(OC)c1 | 5.01 µM (active) | –
CC(C)(C)C(=O)NC(c1ccc(Cl)cc1)[C@]1(C)C[C@H]1C1CCCCC1 (some centres not stated) | inactive | –
CCN1CCCC1CNC(=O)CSCc1nc(-c2ccccc2C)oc1C (configuration not stated) | 8.91 µM (active) | –
O=C(Nc1ccc(-c2nc3ccccc3o2)cc1)c1ccc(N2CCOCC2)c([N+](=O)[O-])c1 | inactive | –

SMILES | AC50 | activity, negative = inhibition
NC1=NC(=O)/C(=C/c2cccs2)S1 | inactive | –
Cc1ccccc1OCC(=O)N/N=C1\CCOc2c(C)cccc21 | inactive | –
CCOC(=O)C1=C(O)C(Nc2nccs2)(C(F)(F)F)N=C1C (configuration not stated) | inactive | –
CN1CCN(c2ncc3nc(-c4cccc(C#N)c4)c(=O)n(C)c3n2)CC1 | inactive | –
Cc1ccc(C)c(N/C(N)=N/c2nc(C)cc(C)n2)c1 | 0.794 µM (active) | –
Cc1cc2nnc(SCCCCN3C(=O)c4ccccc4C3=O)n2c2ccccc12 | inactive | –
Cc1cc(=O)[nH]c(-n2[nH]c3c(c2=O)CCCC3)n1 | inactive | –
CCOC(=O)c1c(NC(=O)Cn2nc([N+](=O)[O-])c(Br)c2C)sc2c1CCC(C)C2 (configuration not stated) | inactive | –
C[C@@H](C(=O)Nc1ccc2ccccc2c1)[C@@H]1C[C@@]1(C)[C@@H](NC(=O)c1ccncc1Cl)c1ccccc1 | 12.6 µM (active) | –
CC(=O)N(C[C@@H](C)C(=O)O)c1c(I)cc(I)c(N)c1I | inactive | –
CC(=O)OCc1c(C(F)(F)F)nn(C)c1Sc1ccccc1 | inactive | –
O=C1CC(c2ccccc2)Cc2nc(N3CCc4ccccc4C3)ncc21 (configuration not stated) | inactive | –
CCCCCCCOC1(c2ccccc2)OC(=O)c2ccccc21 (configuration not stated) | inactive | –
Cc1cccc2c1OCC/C2=N\NC(=O)COc1ccccc1 | inactive | –
COc1ccc(CCNC(=O)C2CCN(S(=O)(=O)c3cccc4nsnc34)CC2)cc1OC | inactive | –
CN(C)c1oc(-c2ccccc2)nc1C#N | inactive | –
CCc1nn(C)c(-c2n[nH]c(=S)n2N)c1Cl | inactive | –
Cc1ccc(C(=O)N/C(=C/C=C/c2ccccc2)C(=O)NCc2ccco2)cc1 | inactive | –
O=C(Nc1cccc(F)c1)N1CC[C@@]2(CCCN(C(=O)c3cc(C(F)(F)F)cc(C(F)(F)F)c3)C2)C1 | inactive | –
CCCN(CCC)CCCNC(=O)CS(=O)Cc1nc(-c2ccc(OC)c(OC)c2)oc1C (configuration not stated) | 5.01 µM (active) | –
CC(C)CO/N=C1/C[C@@H](O)[C@@H](O)[C@@H]2[C@@H]3C(=O)N(C[C@@H]4CCCO4)C(=O)[C@H]3CC[C@H]12 | – | -1.45% [at 11.4 µM] (inactive)
O=C(CSc1ccccc1)Nc1ccc(NC(=O)c2ccco2)cc1 | inactive | –
N#C/C(=C\c1ccc(Oc2ccc(C(F)(F)F)cc2[N+](=O)[O-])cc1)c1nc2ccccc2[nH]1 | inactive | –

SMILES | AC50 | activity, negative = inhibition
CCOCC(=O)Nc1cc(C(=O)Nc2cccc(C)c2C)ccc1Cl | inactive | –
O=S(=O)(N/N=C\c1cccn1-c1ccccc1)c1ccc2ccccc2c1 | 5.01 µM (active) | –
COC(=O)[C@@]1(Cc2ccc(F)cc2)[C@H]2c3cc(C(=O)N4CCCC4)n(Cc4ccccn4)c3C[C@H]2CN1C(=O)c1ccccc1 | inactive | –
CCOc1nc(NC(C)C)nc(NC(C)C)n1 | inactive | –
c1ccc(Nc2nc(-c3cccnc3)nc3ccccc23)cc1 | inactive | –
Clc1ccc(-c2cc3ccccc3[nH]2)cc1 | inactive | –
C[C@H]1NC(=O)NC1=O | inactive | –
CO[C@@H]1COC(=O)CC=C[C@@H](C)[C@@H]2C=C[C@H](O)[C@@H](COC(=O)C/C=C\[C@H]1C)O2 | – | 13% [at 11.4 µM] (inactive)
Cc1nn(Cc2c(F)c(F)c(F)c(F)c2F)c(C)c1NC(=O)c1c(-c2ccccc2)nn(-c2ccccc2)c1C | inactive | –
OC[C@H]1O[C@H](n2cnc3c(NC4CCCC4)nc(Cl)nc32)[C@@H](O)[C@@H]1O | inactive | –
CC(C)N(CCC(=O)c1ccc2ccccc2c1)Cc1ccccc1 | 2 µM (active) and inactive | –
CCn1ncc(C(=O)Nc2cc(C)on2)c1C | inactive | –
CC[C@@]12CCCN3CCc4c(n(c5ccccc45)[C@](O)(C(=O)OC)C1)[C@H]32 | inactive and 251 nM (active) | –
O=C(CSc1nnc(CNc2ccccc2)o1)N1CCCc2ccccc21 | inactive | –
CCN(CC)c1ccc(NC(=O)c2cccnc2)c(C)c1 | inactive | –
Cc1cc(OCCn2cc(/C(N)=N/O)c3ccccc32)ccc1Cl | 3.98 µM (active) | –
Cc1cccc(NC(=O)c2cc(N3C(=O)CCC3=O)ccc2Cl)n1 | inactive | –
COCCNC(=O)Cn1cnc2ccc(S(=O)(=O)N3CCC(C)CC3)cc2c1=O | inactive | –
Cc1ccc(C)c(CN2C(=O)C3CCCN3c3ccc(C#N)cc32)c1 (configuration not stated) | inactive | –
COc1ccccc1NC(=O)CCc1c(C)[nH]c(=O)c(C#N)c1C | inactive | –
O=C(Nc1cccnc1)c1ccc2snnc2c1 | 15.8 µM (active) | –
COc1ccccc1CNc1cc(-c2ccccc2OC)ncn1 | 20 µM (active) | –
C=CCN1CCc2c(cc(O)c(O)c2Br)[C@H](c2ccccc2)C1 | 12.6 µM (active) | –

— PubChem BioAssay AID1851 (National Center for Advancing Translational Sciences (NCATS), 2009)
